Results published in PubChem BioAssay (NCATS).
Results filed as inconclusive are left out. The source made the active and inactive calls. Unless noted, calls follow the shape of the dose curve; as a rule, active = well fitted curve in the direction sought with a large enough effect; inconclusive = small, poorly fitted or top-dose-only effect, or another doubt; inactive = no such curve, though single readings can be large; an effect the other way counts as inactive or inconclusive.

Key:
[1] = molecular target: Alpha-galactosidase (Coffea arabica) (UniProt Q42656); experiment: Counterscreen for Glucocerebrosidase Inhibitors: qHTS Assay for Coffee Bean alpha-Galactosidase at pH 4.5 (AID 957);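 also: series mostly up to about 77 µM; plate controls were enzyme alone for no effect and no enzyme for full effect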
Method in brief: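 Coffee bean alpha-galactosidase 2 nM, substrate 4-MU-alpha-Gal 80 uM, pH 4.5 citrate/Tween-20, 20 min RT. Cpd titration 0.7 nM–77 uM. Stop pH 10, fluorescence 365/440 nm; Hill-equation AC50.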

[2] = molecular target: Alpha-galactosidase A (Homo sapiens) (UniProt P06280); experiment: Counterscreen for Glucocerebrosidase Inhibitors: qHTS Assay for Human alpha-Galactosidase at pH 4.5 (AID 992); also: 0% is about no effect
Method in brief: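 Human enzyme (2 nM) with 80 uM 4-methylumbelliferyl alpha-D-galactopyranoside in 50 mM citric acid, 0.005% Tween-20, pH 4.5, 20 min at room temperature. Compounds 0.7 nM–77 uM; fluorescence Ex 365/Em 440 after pH 10 stop; AC50 from Hill fits.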

[3] = molecular target: alpha-glucosidase (Oryza sativa, rice) (UniProt Q653V4); experiment: Counterscreen for Glucocerebrosidase Inhibitors: qHTS Assay for Rice alpha-Glucosidase at pH 5.0 (AID 997);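 also: 0% = full activity with enzyme and -100% = basal without enzyme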
Method in brief: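 Rice alpha-glucosidase (4 nM final) with 400 uM 4-methylumbelliferyl-alpha-D-glucopyranoside in citrate buffer pH 5.0, 20 min at room temperature, stopped at pH 10; fluorescence 365/440 nm, compounds 0.7 nM–77 uM, AC50 from Hill fits.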

[4] = molecular target: Alpha-galactosidase (Coffea arabica) (UniProt Q42656); experiment: Counterscreen for Glucocerebrosidase Inhibitors: qHTS Assay for Coffee Bean alpha-Galactosidase at pH 5.9 (AID 998);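 also: plate controls were uninhibited enzyme for no effect and no-enzyme basal signal for full effect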
Method in brief: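 Compounds were titrated from 0.7 nM to 77 uM against green coffee bean alpha-galactosidase (2 nM) using 80 uM fluorogenic 4-methylumbelliferyl substrate. After 20 min at room temperature, reactions were stopped at pH 10 and read by fluorescence.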

[5] = Confirmatory screen GU Rhodamine qHTS for Zika virus inhibitors qHTS (AID 1347157); also: potency is read from the fitted curve at half-maximal effect; nearly all actives have a fitted effect of over 70% in size
Method in brief: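 Percent inhibition came from the 15-min rise in Rhodamine110 fluorescence (1.5 microM substrate, ~15% conversion), normalized to no-inhibitor and no-enzyme wells and Hill-fitted. Unlinked protease, 25 nM, pH 8.0 Tris buffer; compounds up to 114 microM, 15-min preincubation.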

[6] = Confirmatory screen NINDS Rhodamine qHTS for Zika virus inhibitors (AID 1347161); also: potency is read from the fitted curve at half-maximal effect; nearly all actives have a fitted effect of over 60% in size
Method in brief: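 In 10 mM Tris-HCl pH 8.0 containing 0.01% Tween 20, linked NS2B-NS3 protease (25 nM final) is exposed to test compounds for 15 min. Cleavage of 1.5 microM Rhodamine110 substrate is tracked by fluorescence over 15 min.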

[7] = molecular target: Calcium and integrin-binding protein 1 (Homo sapiens) (UniProt Q99828); experiment: Confirmatory qHTS for Identification of Calcium Integrin Binding Protein 1 (CIB1) Competitor (AID 1508617); conditions: CIB1 binding competition assay, biochemical qHTS; also: potency is read from the fitted curve at half-maximal effect; nearly all actives have a fitted effect of over 65% in size
Method in brief: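 FP competition: CIB1-GST (1 uM final) in 5 mM HEPES pH 7.4, 125 mM NaCl, 5 mM CaCl2, 0.01% Tween20 preincubated 15 min RT with compounds (up to 114 uM), then FITC-alphaIIb peptide (100 nM), 15 min RT; Ex 480/Em 540.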

[8] = qHTS Assay for Identification of Small Molecule Agonists for Hypoxia Response Element Signaling Pathway (AID 914; active = well fitted activation curve with a large enough effect in the signal ratio, with a control signal flat, not every such curve was filed as active; the % refers to the signal ratio; also: % of control where 0% means no effect); conditions: ME-180 (cervical carcinoma) HRE-bla reporter, beta-lactamase ratio, CoCl2, 17 h; activation: hits give high values
Method in brief: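 HRE-bla ME-180 assay for agonist-like enhancement of an EC50 CoCl2 stimulus: 17 h at 37 degrees Celsius, CCF4 for 2.5 h, ratiometric 460/530 nm signal converted to %Activity and fitted to AC50.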

[9] = molecular target: Nuclear receptor subfamily 1 group I member 3 (Homo sapiens) (UniProt Q14994); experiment: Primary qHTS for antagonist of constitutive androstane receptor (CAR) against the NCATS DSHEA and TCM libraries (AID 1794836); also: potency is read from the fitted curve at half-maximal effect
Method in brief: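 Antagonist mode: CAR reporter luminescence (ONE-Glo) in HepG2-CYP2B6-hCAR cells stimulated with 48 uM CITCO (final) over 24 h at 37 C, compounds titrated; viability read first by CellTiter-Fluor fluorescence.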

[10] = Viability counterscreen for agonist of constitutive androstane receptor (CAR) against the NCATS DSHEA and TCM libraries (AID 1794838); also: 0% is about no effect
Method in brief: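 HepG2-CYP2B6-hCAR cells (2,500/well) attached 5 h, then got compounds plus 0.75 uM PK11195 final. After 24 h at 37C, viability read by CellTiter-Fluor fluorescence (Ex/Em 405/540 nm).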

[11] = molecular target: Nuclear receptor subfamily 1 group I member 3 (Homo sapiens) (UniProt Q14994); experiment: Primary qHTS for agonist of constitutive androstane receptor (CAR) against the NCATS DSHEA and TCM libraries (AID 1794839);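 also: HepG2 cells expressing human CAR with a CYP2B6 reporter plus PK11195 antagonist; 0% is about no effect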
Method in brief: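 HepG2-CYP2B6-hCAR cells (2,500/well) were attached for 5 h, then treated for 24 h at 37 °C with compounds plus 0.75 µM PK11195. Luciferase luminescence (ONE-Glo) was read, with CellTiter-Fluor viability (Ex/Em 405/540 nm).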

[12] = HepG2 viability counterscreen (readout 2: ATP content) against the NCATS DSHEA and TCM libraries (AID 1794840);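 also: HepG2 cells exposed to substances for about 24 h; 0% is about no effect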
Method in brief: (§1)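 HepG2 cells (1,000 cells/well) attached ~4 h, then treated ~24 h at 37C with substances. Protease activity read by GF-AFC (25 uM final, 30 min, Ex/Em 380/510 nm); ATP content then by CellTiter-Glo luminescence.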

[13] = HepG2 viability counterscreen (readout 1: protease activity) against the NCATS DSHEA and TCM libraries (AID 1794841);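 also: cells exposed to compounds for about 24 h before the protease read; 0% is about no effect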
Method in brief: as §1

[14] = molecular target: Cytochrome P450 3A4 (Homo sapiens) (UniProt P08684); experiment: qHTS for inhibitors of CYP3A4 against the NCATS DSHEA and TCM libraries (AID 1919971);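 also: % is scaled to controls: 0 for no effect and ±100 for the full control effect; inhibition lowers luminescence from luciferin made by CYP3A4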
Method in brief: (§2)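 Read-out is luminescence after P450-Glo detection (30 min, RT). Before that: 15 min compound–enzyme preincubation, then 30-45 min reaction with 1x NADPH regeneration solution, substrate concentration isoform-specific.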

[15] = molecular target: Cytochrome P450 2D6 (Homo sapiens) (UniProt P10635); experiment: qHTS for inhibitors of CYP2D6 against the NCATS DSHEA and TCM libraries (AID 1919972); also: % is scaled to controls: 0 for no effect and ±100 for the full control effect
Method in brief: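 Luminescent P450-Glo read-out of CYP2D6 turnover of a luciferin substrate after NADPH-driven reaction of 30-45 min at room temperature. Compounds were first preincubated 15 min with enzyme at titrated concentrations; quinidine was the intraplate control.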

[16] = molecular target: Cytochrome P450 2C9 (Homo sapiens) (UniProt P11712); experiment: qHTS for inhibitors of CYP2C9 against the NCATS DSHEA and TCM libraries (AID 1919973);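 also: luminogenic pro-luciferin CYP2C9 substrate turned into luciferin with NADPH regeneration; series mostly up to about 34 µM; % is scaled to controls: 0 for no effect and ±100 for the full control effect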
Method in brief: as §2

[17] = molecular target: Cytochrome P450 2C19 (Homo sapiens) (UniProt P33261); experiment: qHTS for inhibitors of CYP2C19 against the NCATS DSHEA and TCM libraries (AID 1919974); conditions: CYP2C19 enzyme inhibition, luminescence qHTS;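 also: luminescence from luciferin released by CYP2C19 oxidation of a pro-luciferin substrate; potency is read from the fitted curve at half-maximal effect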
Method in brief: as §2

[18] = KB-3-1 P-gp reporter qHTS against the NCATS DSHEA and TCM libraries (AID 1919975); also: 0% is about no effect
Method in brief: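 Parental KB-3-1 human cervical adenocarcinoma cells (500 cells/well, DMEM + 10% FBS) were treated with substances for ~72 h at 37C; viability was read by CellTiter-Glo luminescence.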

[19] = molecular target: Cytochrome P450 1A2 (Homo sapiens) (UniProt P05177); experiment: qHTS for inhibitors of CYPIA2 against the NCATS DSHEA and TCM libraries (AID 1919976); also: potency is read from the fitted curve at half-maximal effect
Method in brief: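 CYP1A2 + luciferin substrate, 100 mM KPO4-type buffer; cmpd 15 min RT; 1x NADPH regen, 30-45 min RT dark; detection reagent 30 min RT; luminescence. Minus-enzyme wells as background; furafylline intraplate control.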

[20] = qHTS Counterscreen for compound interference against the NCATS DSHEA and TCM libraries (AID 1919978); conditions: firefly luciferase detection reagent interference, luminescence; also: % of control where 0% means no effect
Method in brief: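 D-luciferin (1 uM final) or 100 mM potassium phosphate buffer alone was preincubated 15 min at RT with compounds (19.5 nM to 39.8 uM final). Luciferin detection reagent was then added and luminescence read after 30 min at RT.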

Sequence of Alpha-galactosidase (Coffea arabica) (Q42656 whole entry, looked up): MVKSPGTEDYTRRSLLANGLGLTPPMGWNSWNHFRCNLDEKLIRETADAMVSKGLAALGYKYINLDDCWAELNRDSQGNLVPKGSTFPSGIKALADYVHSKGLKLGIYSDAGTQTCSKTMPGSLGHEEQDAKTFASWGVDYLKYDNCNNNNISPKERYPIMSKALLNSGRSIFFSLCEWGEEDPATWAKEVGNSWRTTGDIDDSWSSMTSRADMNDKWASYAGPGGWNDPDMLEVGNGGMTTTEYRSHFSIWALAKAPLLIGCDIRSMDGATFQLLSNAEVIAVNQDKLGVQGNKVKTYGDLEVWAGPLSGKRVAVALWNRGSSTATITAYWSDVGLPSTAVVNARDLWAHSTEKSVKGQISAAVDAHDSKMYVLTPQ
Sequence of Alpha-galactosidase A (Homo sapiens) (P06280 whole entry, looked up): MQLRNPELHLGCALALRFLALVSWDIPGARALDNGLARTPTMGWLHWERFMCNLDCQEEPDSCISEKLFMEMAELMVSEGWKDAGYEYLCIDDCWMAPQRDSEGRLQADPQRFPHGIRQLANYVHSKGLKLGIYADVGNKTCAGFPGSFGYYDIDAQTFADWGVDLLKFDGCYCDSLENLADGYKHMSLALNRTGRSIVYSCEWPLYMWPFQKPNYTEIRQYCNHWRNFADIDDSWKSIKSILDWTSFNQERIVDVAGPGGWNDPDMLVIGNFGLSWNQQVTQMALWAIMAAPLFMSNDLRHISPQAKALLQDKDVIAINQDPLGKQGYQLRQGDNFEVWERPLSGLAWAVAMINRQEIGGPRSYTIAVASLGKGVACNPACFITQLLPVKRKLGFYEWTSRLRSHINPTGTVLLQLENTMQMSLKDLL
Sequence of Nuclear receptor subfamily 1 group I member 3 (Homo sapiens) (Q14994 whole entry, looked up): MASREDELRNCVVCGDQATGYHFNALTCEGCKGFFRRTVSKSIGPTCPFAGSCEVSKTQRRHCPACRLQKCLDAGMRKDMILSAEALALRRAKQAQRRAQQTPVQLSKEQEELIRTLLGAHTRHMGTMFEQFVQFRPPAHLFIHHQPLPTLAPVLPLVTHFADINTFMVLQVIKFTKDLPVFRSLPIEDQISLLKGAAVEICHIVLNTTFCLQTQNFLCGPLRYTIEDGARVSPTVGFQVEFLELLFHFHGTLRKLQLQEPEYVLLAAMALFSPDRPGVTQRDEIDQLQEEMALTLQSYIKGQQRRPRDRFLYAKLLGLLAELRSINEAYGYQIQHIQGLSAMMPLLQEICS
Sequence of Cytochrome P450 2C9 (Homo sapiens) (P11712 whole entry, looked up): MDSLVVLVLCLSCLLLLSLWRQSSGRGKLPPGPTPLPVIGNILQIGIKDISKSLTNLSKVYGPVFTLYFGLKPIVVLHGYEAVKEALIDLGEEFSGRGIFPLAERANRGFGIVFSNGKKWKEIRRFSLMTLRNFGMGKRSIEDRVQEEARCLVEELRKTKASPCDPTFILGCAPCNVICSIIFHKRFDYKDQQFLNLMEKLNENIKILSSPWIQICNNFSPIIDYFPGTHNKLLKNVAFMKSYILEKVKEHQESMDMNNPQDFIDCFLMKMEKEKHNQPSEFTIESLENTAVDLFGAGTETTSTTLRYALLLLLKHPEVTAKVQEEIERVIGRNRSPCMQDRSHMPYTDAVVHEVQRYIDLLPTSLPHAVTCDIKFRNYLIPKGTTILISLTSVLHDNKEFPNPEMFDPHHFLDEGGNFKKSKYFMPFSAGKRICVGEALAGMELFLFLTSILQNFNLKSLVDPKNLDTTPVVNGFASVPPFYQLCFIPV
Sequence of Cytochrome P450 1A2 (Homo sapiens) (P05177 whole entry, looked up): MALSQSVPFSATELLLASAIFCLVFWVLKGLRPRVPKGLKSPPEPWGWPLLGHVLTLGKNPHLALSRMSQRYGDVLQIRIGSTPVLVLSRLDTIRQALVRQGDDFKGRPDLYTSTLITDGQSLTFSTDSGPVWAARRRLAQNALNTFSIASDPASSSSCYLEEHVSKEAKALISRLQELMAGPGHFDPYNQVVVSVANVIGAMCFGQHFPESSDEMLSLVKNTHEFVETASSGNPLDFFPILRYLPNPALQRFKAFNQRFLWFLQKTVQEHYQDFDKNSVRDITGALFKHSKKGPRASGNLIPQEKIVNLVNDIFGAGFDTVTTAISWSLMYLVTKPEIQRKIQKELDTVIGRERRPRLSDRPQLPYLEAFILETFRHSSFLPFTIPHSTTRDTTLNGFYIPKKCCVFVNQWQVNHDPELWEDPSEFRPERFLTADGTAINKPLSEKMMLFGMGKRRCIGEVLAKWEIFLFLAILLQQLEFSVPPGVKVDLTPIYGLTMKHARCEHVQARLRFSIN
Sequence of Cytochrome P450 2D6 (Homo sapiens) (P10635 whole entry, looked up): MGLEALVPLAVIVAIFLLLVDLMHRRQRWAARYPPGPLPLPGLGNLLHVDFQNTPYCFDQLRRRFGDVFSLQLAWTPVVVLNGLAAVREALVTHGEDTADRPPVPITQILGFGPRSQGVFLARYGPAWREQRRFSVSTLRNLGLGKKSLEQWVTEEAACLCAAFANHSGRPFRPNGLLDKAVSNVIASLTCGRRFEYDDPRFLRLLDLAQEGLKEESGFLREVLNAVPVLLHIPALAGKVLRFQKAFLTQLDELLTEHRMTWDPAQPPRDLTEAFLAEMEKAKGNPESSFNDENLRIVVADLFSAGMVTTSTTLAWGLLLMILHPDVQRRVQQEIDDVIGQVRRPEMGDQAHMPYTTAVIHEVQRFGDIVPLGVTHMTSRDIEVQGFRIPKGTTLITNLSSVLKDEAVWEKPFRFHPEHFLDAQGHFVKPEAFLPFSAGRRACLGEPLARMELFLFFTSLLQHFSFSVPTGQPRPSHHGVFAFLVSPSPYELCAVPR
Sequence of Cytochrome P450 3A4 (Homo sapiens) (P08684 whole entry, looked up, canonical isoform): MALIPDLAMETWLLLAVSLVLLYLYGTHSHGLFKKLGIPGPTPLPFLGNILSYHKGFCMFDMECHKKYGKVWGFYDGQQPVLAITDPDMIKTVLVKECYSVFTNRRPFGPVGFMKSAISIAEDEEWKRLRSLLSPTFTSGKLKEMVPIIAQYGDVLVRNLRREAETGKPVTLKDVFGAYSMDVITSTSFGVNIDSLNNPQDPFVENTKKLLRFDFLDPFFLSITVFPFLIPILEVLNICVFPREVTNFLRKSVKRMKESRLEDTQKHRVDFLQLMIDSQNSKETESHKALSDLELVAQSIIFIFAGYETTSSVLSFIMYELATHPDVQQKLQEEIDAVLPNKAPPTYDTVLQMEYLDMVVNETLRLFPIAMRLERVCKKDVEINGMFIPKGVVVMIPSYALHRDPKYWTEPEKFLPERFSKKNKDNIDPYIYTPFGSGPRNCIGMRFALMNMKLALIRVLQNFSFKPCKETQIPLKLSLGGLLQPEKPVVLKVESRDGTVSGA
Sequence of Cytochrome P450 2C19 (Homo sapiens) (P33261 whole entry, looked up): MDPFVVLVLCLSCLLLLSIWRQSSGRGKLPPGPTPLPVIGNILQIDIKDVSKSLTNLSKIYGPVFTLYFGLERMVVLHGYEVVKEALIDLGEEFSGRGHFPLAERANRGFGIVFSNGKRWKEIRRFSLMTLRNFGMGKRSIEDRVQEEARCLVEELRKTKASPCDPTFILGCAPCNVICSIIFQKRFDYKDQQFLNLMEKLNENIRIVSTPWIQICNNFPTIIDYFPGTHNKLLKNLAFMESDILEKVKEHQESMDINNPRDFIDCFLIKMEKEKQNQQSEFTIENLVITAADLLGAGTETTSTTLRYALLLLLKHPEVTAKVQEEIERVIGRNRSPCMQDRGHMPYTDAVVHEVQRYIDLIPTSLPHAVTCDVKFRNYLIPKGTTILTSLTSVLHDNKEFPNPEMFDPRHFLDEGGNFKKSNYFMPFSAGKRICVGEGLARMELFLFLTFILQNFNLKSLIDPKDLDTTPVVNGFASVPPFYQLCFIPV
Sequence of Calcium and integrin-binding protein 1 (Homo sapiens) (Q99828 whole entry, looked up): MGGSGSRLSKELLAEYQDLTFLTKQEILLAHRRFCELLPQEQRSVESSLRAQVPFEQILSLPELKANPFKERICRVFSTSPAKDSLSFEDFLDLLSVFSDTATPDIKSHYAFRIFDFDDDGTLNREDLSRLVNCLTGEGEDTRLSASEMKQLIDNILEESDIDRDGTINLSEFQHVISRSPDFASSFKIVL

C=CCN1CCC2(C)c3cc(O)ccc3C[C@H]1[C@H]2C
inactive: outcome [1] | outcome [2] | outcome [3] | outcome [4]

CNc1ccc2oc(C[C@H]3O[C@@]4(CC[C@H]3C)O[C@H](C(C)C(=O)c3ccc[nH]3)[C@H](C)C[C@H]4C)nc2c1C(=O)O (stereo not given in full)
active: Potency [5] 13.9 µM | Potency [6] 31.2 µM

C=C1[C@@H](C)[C@H]2[C@H](Cc3ccccc3)NC(=O)[C@]23OC(=O)/C=C/C(=O)CCC[C@@H](C)C/C=C/[C@H]3[C@@H]1O
active: Potency [7] 10 µM

CN(C)[C@@H]1C(=O)C(C(N)=O)=C(O)[C@@]2(O)C(=O)C3=C(O)c4c(O)ccc(Cl)c4[C@@](C)(O)C3C[C@@H]12 (stereo not given in full)
inactive: activation [8] 4.51%

C=C(CO)C(=O)O[C@H]1CC(=C)[C@@H]2C[C@H](O)C(=C)[C@@H]2[C@H]2OC(=O)C(=C)[C@@H]21
active: Potency [9] 22.4 µM | Potency [17] 2.24 µM | Potency [19] 2.51 µM
inactive: outcome [10] | outcome [11] | outcome [12] | outcome [13] | outcome [14] | outcome [15] | outcome [16] | outcome [18] | max response [20] -4.75%
